Assay results taken from PubChem BioAssay AID1159580 (chemical genetic matrix, 2015).
Hit rate of the full screen: of about 5,500 compounds, about 2,000 (36%) were called active. Inconclusive results (about 18%) are left out. No stated cut-off is given here; in the data, active means normalized growth mostly below about 0.91 (no sharp cut-off); inconclusive means no clear call, values can overlap the other calls; inactive means mostly above about 0.92. The list shows a part of the results.

Assay: chemical genetic growth profiling, strain panel (AID 1159580);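 further: tested at 20 µM; growth read once vehicle control cultures reached saturation at 30 °C; 1 = growth at the plate median or of vehicle wells; lower values mean less growth of the strain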
Conditions: S. cerevisiae deletion strains, growth OD

Measured: normalized growth

COC(OC)c1ccc(C#N)c(=S)[nH]1
inactive: locus YAL013W, strain DEP1, active compounds read low 1.01 | locus YBR229C, strain ROT2, active compounds read low 1.02 | locus YCL061C, strain MRC1, active compounds read low 1.01 | locus YDL101C, strain DUN1, active compounds read low 1 | locus YDL134C, strain PPH21, active compounds read low 1.01 | locus YDR150W, strain NUM1, active compounds read low 0.996 | locus YEL061C, strain CIN8, active compounds read low 1.01 | locus YGR078C, strain PAC10, active compounds read low 0.989 | locus YHR030C, strain SLT2, active compounds read low 1.08 | locus YHR087W, strain rtc3, active compounds read low 1.03 | locus YJL187C, strain SWE1, active compounds read low 0.994 | locus YJR043C, strain POL32, active compounds read low 1.01 | locus YJR075W, strain HOC1, active compounds read low 1 | locus YLR039C, strain RIC1, active compounds read low 1.05 | locus YLR058C, strain SHM2 (second series), active compounds read low 1.01 | locus YLR085C, strain ARP6, active compounds read low 1.16 | locus YLR262C, strain YPT6, active compounds read low 1 | locus YML094W, strain GIM5, active compounds read low 1.04 | locus YMR219W, strain ESC1, active compounds read low 1.01 | locus YMR263W, strain SAP30, active compounds read low 1.02 | locus YMR307W, strain GAS1, active compounds read low 1.06 | locus YNL153C, strain GIM3, active compounds read low 1 | locus YNL298W, strain CLA4 (second series), active compounds read low 1.02 | locus YNL322C, strain KRE1, active compounds read low 1.01 | locus YNR030W, strain Alg12, active compounds read low 0.992 | locus YPL055C, strain LGE1, active compounds read low 1.04 | locus YPL241C, strain CIN2, active compounds read low 1.11 | locus YPR135W, strain CTF4, active compounds read low 1.1
